Measured values from PubChem BioAssay AID720706 (Broad Institute, 2013).
Screen size: about 350,000 compounds; about 5,500 (1.6%) were called active. This is one part of a sample in which actives are shown more often than they occur.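 How the source made its calls: active means significant combined selectivity score with lowered wild-type GFP, culture density cut under 30%, mutant RFP and density less affected; inactive means any of these conditions unmet.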

test: reduced GFP signal of wild-type E. coli, primary screen, bacterial rRNA inhibitor project, GFP/RFP fluorescence, OD600, single point (AID 720706); details: E. coli WT GFP vs humanized-ribosome RFP mutants, 24 h; GFP signal change (wild-type ribosome): stronger effect = lower value, DMSO median 0, no signal -100; OD600 change: measured here: OD600 growth, DMSO median 0, no signal -100; RFP signal change: measured here: RFP humanized mutant strains, DMSO median 0, no signal -100, concentration not given here

Compound	GFP signal change (wild-type ribosome)	OD600 change	RFP signal change
Cc1ccccc1-c1cc(C(=O)NCc2cccs2)n(CC2CC(c3cccnc3)=NO2)n1 (stereo unspecified)	-17.6% (active)	-10.9%	5.68%
O=C(NC1CCCC1)[C@H]1[C@H](CO)[C@H]2Cn3c(cccc3=O)[C@H]2N1C(=O)NC1CCCC1	6.01% (inactive)	13.7%	-2.22%
COc1ccc(-c2cc(=O)oc3cc(OC(C)C(=O)Nc4ccc(CN5CCOCC5)cc4)ccc23)cc1 (stereo unspecified)	-20% (active)	-14.2%	3.54%
COc1ccc(CNS(=O)(=O)c2ccc(-c3cnc(C4CC4)o3)cc2)cc1	-6.21% (inactive)	-8.89%	-0.493%
CCCNC(=O)c1cc2c(c(-c3cccc(-c4ccc(C#N)cc4)c3)n1)[C@@H](CCO)N(C(=O)CC)C2	-28.9% (active)	-16.6%	9.41%
O=C(C[C@H]1CC[C@@H](NC(=O)Cc2ccccn2)[C@H](CO)O1)NCCc1ccccc1	-0.355% (inactive)	-12%	-1.51%
C[C@@H]1CN([C@@H](C)CO)S(=O)(=O)c2ccc(-c3ccncc3)cc2O[C@@H]1CN(C)C(=O)C1CCC1	-1.91% (inactive)	0.625%	-1.44%
O=S1(=O)N=C(N(CCO)/N=C/c2ccccc2F)c2ccccc21	-21.1% (active)	-9.01%	2.34%
Cc1ccc(S(=O)(=O)NCCCn2ccnc2)cc1C(=O)NC(C)C	10.7% (inactive)	7.94%	-1.51%
C[C@@H]1CC=CC[C@@H](c2ccccc2)NC(=O)[C@@H](Cc2ccccc2)N(C)C(=O)c2ccccc2O1 (mixture of isomers)	-3.7% (inactive)	-8.18%	-0.954%
Cc1cc(C)c2cc(CN(Cc3cccs3)Cc3nnnn3CC3CCCO3)c(=O)[nH]c2c1 (stereo unspecified)	-37.2% (active)	-22.2%	-2.73%
C[C@@H]1CCCCO[C@H](CN(C)C(=O)Nc2ccccc2)[C@H](C)CN([C@@H](C)CO)C(=O)c2cc(N(C)C)ccc2O1	-1.6% (inactive)	2.72%	-1.91%
COc1ccccc1NC(=O)N[C@H]1CC[C@@H](CC(=O)NCc2ccc(Cl)c(Cl)c2)O[C@H]1CO	-9.75% (inactive)	-22.7%	1.88%
O=C(N[C@@H](Cc1ccccc1)C(=O)OCc1ccccc1)c1nc[nH]c1C(=O)N[C@@H](Cc1ccccc1)C(=O)OCc1ccccc1	8.68% (inactive)	15.5%	-0.702%
COc1ccccc1Oc1nc(-c2cccnc2)nc2ccccc12	-34.3% (active)	-23.4%	-3.61%
CCOc1ccc(C2C3=C(CCCC3=O)N(CC(=O)O)C3=C2C(=O)CCC3)cc1	17.4% (inactive)	6.44%	-0.227%
COc1ccccc1N1CCN(Cc2cc(OC)c3c(c2)OCO3)CC1	-2.5% (inactive)	-4.28%	-3.78%
CN(c1ccc(O)cc1)c1nc(-c2cccnc2)cs1	-12.4% (inactive)	-11.5%	-4.17%
CC(C)NC(=O)N(C)C[C@@H]1OCc2ccccc2-c2c(n(C)c3ccccc23)C(=O)N([C@@H](C)CO)C[C@H]1C	1.88% (inactive)	-5.55%	-8.97%
CN1C(=O)c2cc(NC(=O)c3ccccc3)ccc2OC[C@H]2O[C@@H](CC(=O)O)CC[C@@H]21	2.79% (inactive)	3.92%	-0.251%
CCC(=O)Nc1ccc2c(c1)nc(CCN1CCN(c3ccccn3)CC1)n2C	4.56% (inactive)	7.29%	1.64%

Compound	GFP signal change (wild-type ribosome)	OD600 change	RFP signal change
O=C(Nc1ccc(F)cc1)N1CC(=O)N2[C@H](CO)[C@H](c3ccc(C#Cc4ccccc4)cc3)[C@H]2C1	-32.4% (inactive)	-57.1%	29%
Cc1cc(C(=O)Nc2ccc3c(c2)C(=O)N(C)[C@@H]2CC[C@H](CC(=O)NC4CCCC4)O[C@@H]2CO3)no1	1.76% (inactive)	5.25%	2.11%
Cc1cc(C)c2c(-c3ccc(F)cc3)c(C#N)c(=O)n(C)c2n1	2.75% (inactive)	5.62%	-1.52%
O=c1oc(-c2ccccc2NS(=O)(=O)c2ccc(Cl)cc2)nc2ccccc12	-33.6% (active)	-24.4%	0.207%
COc1cccc(CNC(=O)[C@H]2CCCN2C(=O)[C@H]2CCCN2C(=O)c2ccc(F)cc2)c1	2.11% (inactive)	11.4%	-3.48%
Nc1nonc1-n1nnc(C(=O)N/N=C/c2ccc(Cl)cc2)c1-c1ccc2c(c1)OCO2	0.08% (inactive)	0.681%	-3.98%
CCCNC(=O)N(C)C[C@H]1Oc2ncc(-c3ccccc3F)cc2C(=O)N([C@@H](C)CO)C[C@H]1C	-0.164% (inactive)	9.97%	0.69%
O=C(O)c1[nH]c2ccccc2c1C(c1cccc(O)c1)c1c(C(=O)O)[nH]c2ccccc12	-25.6% (active)	-18.5%	8.53%
COc1ccc2c(c1)c1ncn(Cc3ccccn3)c(=O)c1n2C	-22.5% (active)	-10.5%	-3.41%
CC(C)(C)c1ccc(Oc2ccc(N)cc2)cc1	-34% (active)	-27.1%	-4.06%
CCN(CC)CCn1c2c(c(SCC(=O)Nc3nc4ccccc4s3)nc1=O)CCCC2	-8.54% (inactive)	-9.96%	4.44%
CCc1ccccc1OCC(=O)Nc1ccc2c(c1)OCCO2	-18.9% (inactive)	-29.9%	1.18%
COc1ccc2oc(=O)cc(CN3CCOCC3)c2c1	18.2% (inactive)	14.8%	0.523%
COc1ccc(S(=O)(=O)Nc2ccc3c(c2)C(=O)N(C)C[C@@H](OC)[C@H](C)CN(C(=O)NC(C)C)[C@H](C)CO3)cc1	2.15% (inactive)	-6.48%	0.485%
COc1ccccc1-c1n[nH]nc1C1=CC(=O)CC(C)(C)C1	-4.29% (inactive)	-12.1%	-0.515%
Cc1[nH]n(C)c(=O)c1C(=O)c1c(-c2c(Cl)cccc2Cl)noc1C	23.4% (inactive)	10.3%	1.84%
C=CCc1c(C)nc2cc(-c3ccccc3)[nH]n2c1=O	-6.23% (inactive)	-4.26%	-2.25%
C[C@@H]1CN([C@H](C)CO)C(=O)Cc2cc(NC(=O)Cn3cnnn3)ccc2O[C@@H]1CN(C)S(=O)(=O)c1ccc(F)cc1	4.41% (inactive)	-2.05%	0.611%
COc1ccc(S(=O)(=O)Nc2ccc3c(c2)C(=O)N([C@H](C)CO)C[C@@H](C)[C@@H](CN(C)CC2CCCCC2)O3)cc1	3.31% (inactive)	-3.13%	-1.7%
C[C@H](CO)N1C[C@H](C)[C@H](CN(C)C(=O)Nc2ccc(C(F)(F)F)cc2)Oc2ccc(NS(=O)(=O)c3ccccc3)cc2CC1=O	2.52% (inactive)	-0.79%	1.4%
CC[C@H]1CC=CC[C@@H](C)Oc2ccccc2C(=O)N(C)[C@H](Cc2ccccc2)C(=O)N1 (mixture of isomers)	-6.4% (inactive)	-38%	-3.29%
